Measurements from the antibiotic and cytotoxicity screens of Wong et al. (2023).
Among all 39,000 compounds or so, about 3,300 (8.5%) were called active. Many of the other results were omitted from the sample, so actives are more common in it than they were.

The molecules below were run on HepG2 (assay: cytotoxicity call (relative viability < 0.9)). Details: 10 µM.
In the case of `C[C@@H]1CCCCO[C@H](CN(C)Cc2ccccc2)[C@@H](C)CN([C@@H](C)CO)C(=O)c2cc(NC(=O)Nc3ccccc3)ccc2O1`, the cytotoxicity call is reported as “inactive”.
`COc1ccc2c3c(n(c2c1)C)[C@H](CO)N(C[C@]13CN(CC2CCOCC2)C1)C(=O)Cc1ccccn1` was tested, and the cytotoxicity call was “inactive”.
In the case of `C[C@H](CO)N1C[C@H](C)[C@H](CN(C)Cc2ccccc2)Oc2c(NC(=O)Nc3ccc(C(F)(F)F)cc3)cccc2C1=O`, the cytotoxicity call is reported as “inactive”.
`CCCN(C)C[C@H]1OCCCC[C@@H](C)Oc2ccc(NC(=O)c3ccccc3)cc2C(=O)N([C@H](C)CO)C[C@H]1C` was tested, and the cytotoxicity call was “inactive”.
In the case of `COc1cc(NC(C)CCCN)c2ncccc2c1.O=P(O)(O)O.O=P(O)(O)O` (configuration not stated), the cytotoxicity call is reported as “active”.
With `C[C@@H]1CN([C@@H](C)CO)C(=O)c2cc(C3=CCCC3)cnc2O[C@@H]1CN(C)C(=O)Nc1ccc(C(F)(F)F)cc1` the cytotoxicity call was “inactive”.
For `CO[C@@H]1CN(C)C(=O)c2cc(NC(=O)NC(C)C)ccc2OC[C@@H](C)N(Cc2ccc(-c3ccccn3)cc2)C[C@@H]1C`, the cytotoxicity call was “inactive”.
In the case of `COc1ccccc1-c1cnc2c(c1)C(=O)N([C@@H](C)CO)C[C@H](C)[C@@H](CN(C)C(=O)c1ccncc1)O2`, the cytotoxicity call is reported as “inactive”.
In the case of `C[C@@H]1CN([C@@H](C)CO)C(=O)Cc2cc(NC(=O)C3CC3)ccc2O[C@H]1CN(C)C(=O)NC1CCCCC1`, the cytotoxicity call is reported as “inactive”.
With `C[C@@H]1CN([C@@H](C)CO)C(=O)c2cccc(NS(=O)(=O)c3ccccc3)c2O[C@@H]1CN(C)S(=O)(=O)c1cn(C)cn1` the cytotoxicity call was “inactive”.
For `C[C@@H]1CCCCO[C@@H](CN(C)Cc2ccc(Cl)c(Cl)c2)[C@H](C)CN([C@H](C)CO)C(=O)c2cc(NC(=O)NC3CCCCC3)ccc2O1`, the cytotoxicity call was “inactive”.
For `C[C@@H]1CN([C@H](C)CO)C(=O)c2cc(NC(=O)Nc3ccc(F)cc3)ccc2O[C@@H](C)CCCCO[C@H]1CN(C)S(=O)(=O)c1ccc(Cl)cc1`, the cytotoxicity call was “active”.
`COc1ccc(NC(=O)N(C)C[C@@H]2Oc3ccc(NS(=O)(=O)c4c(C)noc4C)cc3C(=O)N([C@@H](C)CO)C[C@@H]2C)cc1` was tested, and the cytotoxicity call was “active”.
With `C[C@H]1CCCCO[C@H](CN(C)Cc2ccc(Cl)c(Cl)c2)[C@@H](C)CN([C@@H](C)CO)C(=O)c2cc(NC(=O)Nc3cccc4ccccc34)ccc2O1` the cytotoxicity call was “inactive”.
For `C[C@@H]1CCCCO[C@@H](CN(C)C(=O)c2ccccc2)[C@H](C)CN([C@@H](C)CO)C(=O)c2cc(NC(=O)Nc3ccccc3)ccc2O1`, the cytotoxicity call was “inactive”.
`C[C@@H]1CN([C@H](C)CO)C(=O)c2cc(NC(=O)Nc3ccc(C(F)(F)F)cc3)ccc2O[C@@H](C)CCCCO[C@H]1CN(C)C(=O)Nc1ccc(F)cc1` was tested, and the cytotoxicity call was “active”.
With `Cc1cccc(S(=O)(=O)N2C[C@@H](O)COC[C@H]3O[C@H](CC(=O)NCc4ccc(Cl)c(Cl)c4)CC[C@@H]32)c1` the cytotoxicity call was “inactive”.
`C[C@@H]1CN([C@@H](C)CO)C(=O)c2cccc(NS(C)(=O)=O)c2O[C@H]1CN(C)C(=O)Nc1ccc2c(c1)OCO2` was tested, and the cytotoxicity call was “inactive”.
`C[C@@H]1CCCCO[C@@H](CN(C)C(=O)Nc2cccc3ccccc23)[C@H](C)CN([C@H](C)CO)C(=O)c2cc(NS(=O)(=O)c3cccs3)ccc2O1` was tested, and the cytotoxicity call was “inactive”.
In the case of `CN(C)c1cc(CNCC(C)(C)C)c(O)c2c1C[C@H]1C[C@H]3[C@H](N(C)C)C(=O)[C@H](C(N)=O)C(=O)[C@@]3(O)C(=O)[C@@H]1C2=O`, the cytotoxicity call is reported as “inactive”.
`O=C1CN(N=Cc2ccc([N+](=O)[O-])o2)C(=O)N1` was tested, and the cytotoxicity call was “active”.
With `C[C@@H]1CN([C@@H](C)CO)C(=O)Cc2cc(NC(=O)C3CC3)ccc2O[C@@H]1CN(C)S(=O)(=O)c1cccs1` the cytotoxicity call was “inactive”.
In the case of `C[C@@H]1CN([C@@H](C)CO)C(=O)Cc2cc(NC(=O)Cc3ccccc3)ccc2O[C@H]1CN(C)C(=O)Nc1cccc2ccccc12`, the cytotoxicity call is reported as “inactive”.
`Cc1cc(C(=O)c2cc3cc(Cl)ccc3o2)ccc1Cl` was tested, and the cytotoxicity call was “inactive”.
For `COc1ccccc1NC(=O)N(C)C[C@H]1Oc2ncc(C#CC(C)C)cc2C(=O)N([C@H](C)CO)C[C@H]1C`, the cytotoxicity call was “inactive”.
For `COc1cccc(NC(=O)N(C)C[C@H]2Oc3cc(C#CC4(O)CCCC4)ccc3S(=O)(=O)N([C@H](C)CO)C[C@H]2C)c1`, the cytotoxicity call was “active”.
`CC(C)(O/N=C(\C(=O)N[C@@H]1C(=O)N2C(C(=O)O)=C(C[N+]3(CCNC(=O)c4ccc(O)c(O)c4Cl)CCCC3)CS[C@H]12)c1csc(N)n1)C(=O)O` was tested, and the cytotoxicity call was “inactive”.
With `CCS(=O)(=O)N1C[C@]2(CN(Cc3ccc4c(c3)OCO4)[C@H](CO)c3c2c2ccc(cc2n3C)OC)C1` the cytotoxicity call was “inactive”.
For `COc1ccc(NC(=O)Nc2cccc3c2O[C@@H](CN(C)Cc2ccc(C(=O)Nc4ccccc4N)cc2)[C@@H](C)CN([C@@H](C)CO)C3=O)cc1`, the cytotoxicity call was “inactive”.
`C[C@H](CO)N1C[C@H](C)[C@H](CN(C)Cc2ccc(C(F)(F)F)cc2)OCCCC[C@H](C)Oc2ccc(NC(=O)C3CCCCC3)cc2C1=O` was tested, and the cytotoxicity call was “inactive”.
With `C[C@@H]1CN([C@@H](C)CO)C(=O)Cc2cc(NC(=O)c3ccncc3)ccc2O[C@@H]1CN(C)S(=O)(=O)c1ccccc1` the cytotoxicity call was “active”.
With `C[C@@H]1CN([C@@H](C)CO)C(=O)c2cc(NS(=O)(=O)c3ccc(F)cc3)ccc2O[C@@H](C)CCCCO[C@@H]1CN(C)C(=O)Nc1cccc2ccccc12` the cytotoxicity call was “inactive”.
With `C[C@H](CO)N1C[C@H](C)[C@H](CN(C)Cc2ccc(Oc3ccccc3)cc2)Oc2c(NC(=O)Nc3ccc4c(c3)OCO4)cccc2C1=O` the cytotoxicity call was “active”.
For `C[C@@H]1CN([C@@H](C)CO)C(=O)Cc2cc(NC(=O)C3CC3)ccc2O[C@H]1CN(C)S(=O)(=O)c1cccs1`, the cytotoxicity call was “inactive”.
`C[C@H]1CCCCO[C@@H](CN(C)C(=O)CCC(F)(F)F)[C@@H](C)CN([C@@H](C)CO)C(=O)c2cc(NS(=O)(=O)c3ccc(F)cc3)ccc2O1` was tested, and the cytotoxicity call was “inactive”.
`Cc1noc(C)c1S(=O)(=O)N(C)C[C@H]1Oc2ccc(NC(=O)NC(C)C)cc2CC(=O)N([C@@H](C)CO)C[C@@H]1C` was tested, and the cytotoxicity call was “inactive”.
With `COc1ccc2c3c([nH]c2c1)[C@H](CO)N(CC1CCCCC1)C[C@]13CCN(CC1)C(=O)Nc1cccc(c1)F` the cytotoxicity call was “inactive”.
With `CC1(C)S[C@H]2[C@@H](NC(=O)[C@@H](N)c3ccccc3)C(=O)N2[C@@H]1C(=O)O` the cytotoxicity call was “active”.
In the case of `COc1ccc2c3c([nH]c2c1)[C@H](CO)N(Cc1cc(ccc1F)F)C[C@]13CCN(CC1)C(=O)CN(C)C`, the cytotoxicity call is reported as “inactive”.
`C[C@H](CO)N1C[C@H](C)[C@@H](CN(C)Cc2ccc(C(F)(F)F)cc2)Oc2ccc(NC(=O)Nc3ccccc3)cc2C1=O` was tested, and the cytotoxicity call was “active”.
With `CO[C@@H]1CN(C)C(=O)c2cc(NC(=O)NC3CCCCC3)ccc2OC[C@@H](C)N(CCc2ccccc2)C[C@H]1C` the cytotoxicity call was “active”.
In the case of `O/N=C/c1ccc2ccccc2c1`, the cytotoxicity call is reported as “inactive”.
`C[C@@H]1CN([C@@H](C)CO)C(=O)Cc2cc(NC(=O)Nc3ccc(C(F)(F)F)cc3)ccc2O[C@@H]1CN(C)S(C)(=O)=O` was tested, and the cytotoxicity call was “inactive”.
In the case of `COc1ccc2cc(-c3cc(-c4cc(Cl)cc(Cl)c4)nn3[C@@H](C)c3ccc(C(=O)NCCC(=O)O)cc3)ccc2c1`, the cytotoxicity call is reported as “inactive”.
With `C[C@@H]1CN([C@@H](C)CO)C(=O)c2cccc(NC(=O)CCCCCC(=O)Nc3ccccc3N)c2O[C@H]1CN(C)CC1CCCCC1` the cytotoxicity call was “inactive”.
For `CNC[C@@H]1CC[C@@H](N)[C@@H](O[C@H]2[C@H](O)[C@@H](O[C@H]3OC[C@](C)(O)[C@H](NC)[C@H]3O)[C@H](N)C[C@@H]2N)O1`, the cytotoxicity call was “inactive”.
`O=C(C[C@H]1CC[C@@H]2[C@H](COC[C@@H](O)CN2CC2CCOCC2)O1)N1CCOCC1` was tested, and the cytotoxicity call was “inactive”.
`CCc1ccc(NC(=O)C2CCN(S(=O)(=O)c3c(C)[nH]c(=O)[nH]c3=O)CC2)cc1` was tested, and the cytotoxicity call was “active”.
With `C[C@H]1CN([C@@H](C)CO)C(=O)c2cccc(NC(=O)Nc3ccc4c(c3)OCO4)c2O[C@H]1CN(C)Cc1ccc(C(F)(F)F)cc1` the cytotoxicity call was “inactive”.
`COCC#Cc1cnc2c(c1)C(=O)N([C@H](C)CO)C[C@H](C)[C@H](CN(C)S(=O)(=O)c1ccccc1)O2` was tested, and the cytotoxicity call was “inactive”.
With `Cc1noc(C)c1S(=O)(=O)N(C)C[C@H]1Oc2ccc(NS(=O)(=O)c3ccccc3)cc2CC(=O)N([C@H](C)CO)C[C@H]1C` the cytotoxicity call was “inactive”.
With `C[C@H]1CN([C@@H](C)CO)C(=O)Cc2cc(NC(=O)c3ccncc3)ccc2O[C@H]1CN(C)Cc1ccc(Oc2ccccc2)cc1` the cytotoxicity call was “inactive”.
For `Cc1ccccc1S(=O)(=O)N(C)C[C@@H]1Oc2ccc(NC(=O)Nc3cc(Cl)cc(Cl)c3)cc2CC(=O)N([C@@H](C)CO)C[C@@H]1C`, the cytotoxicity call was “inactive”.
For `COc1c(C)c2c(c(O)c1CC=C(C)CCC(=O)OCCN1CCOCC1)C(=O)OC2`, the cytotoxicity call was “inactive”.
For `C[C@@H]1CN([C@H](C)CO)C(=O)c2cc(NS(=O)(=O)c3ccc(F)cc3)ccc2O[C@H]1CN(C)Cc1ccc(Oc2ccccc2)cc1`, the cytotoxicity call was “inactive”.
`CN(C)Cc1ccc(O)c(CN(C)C)n1` was tested, and the cytotoxicity call was “inactive”.
With `COc1ccc(S(=O)(=O)N(C)C[C@H]2OCCCC[C@H](C)Oc3ccc(NS(=O)(=O)c4ccc(Cl)cc4)cc3C(=O)N([C@H](C)CO)C[C@H]2C)cc1` the cytotoxicity call was “active”.
For `C[C@H](CO)N1C[C@H](C)[C@H](CN(C)S(=O)(=O)c2cn(C)cn2)OCc2ccccc2-c2ccccc2C1=O`, the cytotoxicity call was “inactive”.
`COCC#Cc1ccc2c(c1)O[C@@H](CN(C)C(=O)c1ccccc1)[C@H](C)CN([C@H](C)CO)S2(=O)=O` was tested, and the cytotoxicity call was “inactive”.
With `C[C@@H]1CN([C@H](C)CO)C(=O)CCCn2cc(nn2)CO[C@H]1CN(C)C(=O)Nc1ccc2c(c1)OCO2` the cytotoxicity call was “inactive”.
`C[C@H](CO)N1C[C@H](C)[C@@H](CN(C)C(=O)Nc2ccc(C(F)(F)F)cc2)Oc2ncc(/C=C/c3ccccc3)cc2C1=O` was tested, and the cytotoxicity call was “inactive”.
For `C[C@@H]1CCCCO[C@@H](CN(C)S(=O)(=O)c2ccc(Cl)cc2)[C@@H](C)CN([C@H](C)CO)C(=O)c2cc(NC(=O)Nc3ccccc3)ccc2O1`, the cytotoxicity call was “inactive”.
